Laboratory results taken from PubChem BioAssay AID504834 (National Center for Advancing Translational Sciences (NCATS), 2011).
In all, about 320,000 compounds went through this assay and about 22,000 (6.9%) were called active. Entries that show only a call come without a potency. Roughly 27% stayed inconclusive and do not appear here. Calls come from the whole dose curve; as a rule, active = well fitted inhibition curve with a large enough effect; inconclusive = small, poorly fitted or top-dose-only effect, or another doubt; inactive = no such curve, though single readings can be large or run the other way. Many of the other results were omitted from the sample, so actives are more common in it than they were.
Potency is the fitted concentration of half-maximal effect.

Experiment: Primary qHTS for delayed death inhibitors of the malarial parasite plastid, 96 hour incubation
Conditions: P. falciparum luciferase reporter growth; series mostly up to 28.7 µM
Summary of the method: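 Parasite growth measured via integrated firefly luciferase reporter in P. falciparum. Infected erythrocytes at 2% hematocrit, 0.05% parasitemia final were treated 96 hours at 37 C under 5% CO2, and luminescence was read.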
For `Cc1ccc(S(=O)(=O)n2nc(OC(=O)C(C)(C)C)cc2N)cc1`, the Potency was “inactive”.
For `CCOC(=O)C1=C(O)/C(=C/c2ccc(OCC(=O)Nc3ccc(C)cc3)cc2)N=C1C`, the Potency was “inactive”.
With `COC(=O)c1c(NC(=O)CN2CCN(S(=O)(=O)c3ccccc3[N+](=O)[O-])CC2)sc2c1CCC(C)C2` (stereo not drawn) the Potency was 9.28 µM (active).
In the case of `Cn1c(=NC(=O)CSCC(=O)N2CCCCC2)sc2ccccc21`, the Potency is reported as “inactive”.
In the case of `N/C(=N\OC(=O)/C=C/c1ccccc1)c1ccc(Br)cc1`, the Potency is reported as “inactive”.
With `O=C(NCc1ccccc1CN1CCCC1)c1cccc(S(=O)(=O)Nc2ccc(F)cc2)c1` the Potency was 10.4 µM (active).
With `O=S(=O)(NC1CC1)c1ccc(F)c(F)c1` the Potency was “inactive”.
For `Cc1cc(C)cc(Oc2c(C(F)(F)F)oc3cc(OCC(=O)O)ccc3c2=O)c1`, the Potency was “inactive”.
With `CCN(CC)c1ccc(/C=N/NC(=O)CNC(=O)c2cccnc2)cc1` the Potency was “inactive”.
For `CC(C)S(=O)(=O)c1csc(NC(=O)Nc2ccc(Cl)cc2)c1Cl`, the Potency was 1.17 µM (active).
In the case of `COc1ccc(C(=O)NC(=S)NC2CCCCC2)cc1`, the Potency is reported as “inactive”.
In the case of `CCN(CCn1cccn1)C(=O)CC1C(=O)NCCN1Cc1cccc(OC)c1OC` (stereo not drawn), the Potency is reported as “inactive”.
In the case of `CN(C)S(=O)(=O)c1cccc(C(=O)OCC(=O)N2CCCC2=O)c1`, the Potency is reported as “inactive”.
In the case of `CC1(C(=O)O)CCC(C(=O)Nc2ccc(Cl)c(Cl)c2)C1(C)C` (stereo not drawn), the Potency is reported as 10.4 µM (active).
For `COc1cccc(NC(=S)NCc2ccccn2)c1`, the Potency was “inactive”.
For `O=[N+]([O-])c1ccc(C=Nc2ccc(Cl)cc2Cl)s1`, the Potency was “inactive”.
In the case of `OC(COc1ccc(Br)cc1)CN1CCCC1` (stereo not drawn), the Potency is reported as “inactive”.
For `COc1ccccc1/C=C/C(=O)NC(=S)N1CCOCC1`, the Potency was “inactive”.
In the case of `O=C(c1ccc(Br)o1)N1CCN(CCOc2ccccc2)CC1`, the Potency is reported as “inactive”.
With `O=C(Nn1cnc2ccccc2c1=O)c1ccc(F)cc1Cl` the Potency was 11.7 µM (active).
For `O=C(NC1Cc2ccccc2C1)c1cc(COc2cccc(C(F)(F)F)c2)on1`, the Potency was “inactive”.
In the case of `COc1ccc2c(c1OC)C(=O)N(c1ccc(O)cc1)C2`, the Potency is reported as “inactive”.
In the case of `CCOC(=O)c1c(NC(=O)CSc2nccc(=O)[nH]2)sc(C)c1C`, the Potency is reported as “inactive”.
In the case of `COc1ccccc1CCNC(=O)c1c(C)nn(CC(C)C)c1Cl`, the Potency is reported as “inactive”.
In the case of `CCOc1ccc(S(=O)(=O)N2CCC(C(=O)OCc3ccc(OC)cc3)CC2)cc1`, the Potency is reported as “inactive”.
With `CC1CN(C2CCCCC2)c2nc3c(c(=O)n(C)c(=O)n3C)n2C1` (stereo not drawn) the Potency was “inactive”.
With `NS(=O)(=O)c1cccc(NC(=O)CSc2nc3ccccc3n2-c2ccccc2)c1` the Potency was “inactive”.
For `COc1ccc(CNC(=O)COC(=O)c2ccc(C)c(S(=O)(=O)N3CCOCC3)c2)cc1OC`, the Potency was “inactive”.
In the case of `COc1ccc(CCN=C2SCC(=O)N2C)cc1OC`, the Potency is reported as “inactive”.
With `Cc1ccc(CNC(=O)c2ccc(CS(=O)Cc3cccc(Cl)c3)o2)cc1` (stereo not drawn) the Potency was “inactive”.
In the case of `O=c1cc(N2CCCCC2)c(-c2ccccc2)nn1Cc1cccc(F)c1`, the Potency is reported as 11.7 µM (active).
With `CCc1ccc(CN(C)C(=O)CCc2nnc(-c3ccc(-c4ccccc4)cc3)o2)nc1` the Potency was 11.7 µM (active).
For `COc1cccc(N(CC(=O)NC2CCCC2)C(=O)CCCC(=O)Nc2ccccn2)c1`, the Potency was “inactive”.
In the case of `Cc1ccc2nc(-c3ccc(Br)cc3)cn2c1`, the Potency is reported as “inactive”.
With `CC(Sc1nnc(-c2ccccc2F)n1C1CC1)C(N)=O` (stereo not drawn) the Potency was “inactive”.
In the case of `CC(OC(=O)C1CC(=O)N(Cc2ccccc2)C1)C(=O)Nc1ccccc1[N+](=O)[O-]` (stereo not drawn), the Potency is reported as “inactive”.
For `O=CN1CCN(C(=O)c2ccc3c(c2)OCO3)CC1`, the Potency was “inactive”.
For `COc1nnc(-c2ccc(C)c(S(=O)(=O)N(C)C)c2)c2ccccc12`, the Potency was “inactive”.
For `CN(Cc1ccccc1)C(=O)CCc1ccccc1`, the Potency was “inactive”.
For `CCn1c(C(O)c2cc(OC)ccc2OC)nc2ccccc21` (stereo not drawn), the Potency was 9.28 µM (active).
In the case of `CC(=O)Nc1ccc(C(=O)Nc2nc(-c3cc(C)n(Cc4ccccc4)c3C)cs2)cc1`, the Potency is reported as 4.15 µM (active).
For `Cn1c(=O)c2c(nc(SCC(=O)Nc3ccccc3N3CCCCC3)n2C)n(C)c1=O`, the Potency was “inactive”.
With `COc1ccc(CN2CCNC(=O)C2CC(=O)NCc2cn[nH]c2-c2ccccc2)c(F)c1` (stereo not drawn) the Potency was “inactive”.
With `COc1ccc(CN2CCN(C(=O)c3cc(C4CC4)nn3-c3ccccc3)CC2)cc1F` the Potency was 11.7 µM (active).
In the case of `O=C(Nc1nnc(Cc2ccc(Cl)cc2)s1)c1ccncc1`, the Potency is reported as “inactive”.
In the case of `O=C(CN1CCN(S(=O)(=O)c2cccc(Cl)c2)CC1)N1CCCCC1`, the Potency is reported as “inactive”.
In the case of `Cc1ccc(CSCCNC(=O)CN(c2ccc(F)cc2)S(C)(=O)=O)cc1`, the Potency is reported as “inactive”.
For `O=C(COC(=O)Cn1cnc2ccccc2c1=O)NCc1ccccc1Cl`, the Potency was “inactive”.
For `CN(C)S(=O)(=O)c1ccc(Cl)c(NC(=O)COC(=O)CC(NC(N)=O)c2ccc(Cl)cc2)c1` (stereo not drawn), the Potency was “inactive”.
In the case of `CC(C)(C)c1ccc(/C=C/C(=O)NCCCn2ccnc2)cc1`, the Potency is reported as “inactive”.
With `Cc1ccc(-n2c(C)cc(/C=N/Nc3ccc([N+](=O)[O-])cn3)c2C)c(C)c1` the Potency was 10.4 µM (active).
In the case of `COCCCNC(=O)CNC(=O)c1nn(-c2ccc(OC)cc2)c(=O)c2ccccc12`, the Potency is reported as “inactive”.
For `Cc1ccc(S(=O)(=O)N(Cc2cccc([N+](=O)[O-])c2)C(=O)N2CCN(C)CC2)cc1`, the Potency was “inactive”.
With `CC(=O)Nc1ccc(S(=O)(=O)N2CCC(C(=O)N[C@@H](Cc3ccccc3)C(=O)O)CC2)cc1` the Potency was “inactive”.
In the case of `Cc1ccc(NC(=O)CN2CCc3ccccc3C2)cc1C`, the Potency is reported as “inactive”.
In the case of `Cc1ccc(SCC(=O)NNC(=O)c2ccc(S(C)(=O)=O)cc2)cc1`, the Potency is reported as “inactive”.
In the case of `COc1cc(C(=O)N[C@@H](C)C(=O)NCc2ccco2)cc(OC)c1OC`, the Potency is reported as “inactive”.
For `CC(=O)Nc1c2c(nn1-c1cccc(C)c1)CSC2`, the Potency was “inactive”.
In the case of `Cn1ccsc1=NC(=O)c1cc(S(=O)(=O)N2CCOCC2)ccc1Cl`, the Potency is reported as “inactive”.
With `Cc1cc(C)cc(N(CC(=O)NC2CCCC2)C(=O)CCC(=O)Nc2nccs2)c1` the Potency was “inactive”.
In the case of `CCOC(=O)[C@H]1[C@H]2COc3cc(OC)ccc3[C@@H]2N2C(=O)N(c3ccc(Br)cc3)C(=O)[C@@]12C`, the Potency is reported as 11.7 µM (active).
In the case of `C/C(=N\NC(=O)c1cccnc1)c1ccc(-c2ccccc2)cc1`, the Potency is reported as “inactive”.
In the case of `COc1ccc(NC(=S)N2CCc3cc(OC)c(OC)cc3C2)cc1`, the Potency is reported as “inactive”.
For `Cc1cccc([C@H](C)c2cnc[nH]2)c1C`, the Potency was 4.26 µM (active).
For `O=C(/C=C/c1cccc(C(F)(F)F)c1)N1CCN(c2ccccn2)CC1`, the Potency was “inactive”.
In the case of `COCC1CCN(C(=O)c2ccc3oc(Cc4ccccc4)nc3c2)C1` (stereo not drawn), the Potency is reported as “inactive”.
For `CCN1CCN(C(=O)C2CCCN(S(=O)(=O)c3ccc(OC)c(OC)c3)C2)CC1` (stereo not drawn), the Potency was “inactive”.
For `Cc1ccc(-c2nn(C(C)(C)C)c3ncnc(N)c23)cc1`, the Potency was 2.33 µM (active).
